# Experimental data: the supplement of paper PMC11417369
# ± gives the standard deviation of the averaged measurements. Whole data set: some 25,000 sequences, median “ln(normalized median fluorescence intensity)” near 8.9, cut for the highest 2% near 10. The list comes from a sample in which the highest values are over-represented; it also holds similar and randomly drawn sequences.
# System: PfAP2-LT AP2 domain (GST-tagged)
# Assay: gcPBM binding intensity (ln(normalized median fluorescence intensity)); higher = stronger DNA binding
# Outline: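 An Agilent 4 × 180k array carrying primer-extended double-stranded 36-bp intergenic genomic probes and negative controls received GST-tagged P. falciparum DNA-binding domains expressed in E. coli, about 25 μg on average, for 1 h. The binding buffer contained 1× PBS, 1% milk, 0.2 mg/ml BSA, 0.5% salmon testes DNA and 0.03% Triton X-100. Binding intensity is the top Masliner-normalised natural-log median intensity across replicate spots of either probe orientation, read after Alexa488 anti-GST antibody staining and a 488 nm scan.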
row,Sequence,gcPBM binding intensity (ln)
1,AAAAAAAAGAAAAAAACACACAATGGAAAAAATGTA [CACACA_site3675],8.93 ± 0.59
2,GGATATATTATATGTACACACACATATAAGGGATTA [CACACA_site7884],9.34 ± 0.31
3,ATAATATATATATAAACACACAAAAAAAATTATATA [CACACA_site1534],8.96 ± 0.42
4,ATTATGTTTCTTTTTTTTTTTAAAGGATGTCTTTTT [CACACA_negctrl_site974],8.62 ± 0.56
5,CATACACCCAGACACACACACATATATATATATATA [CACACA_site634],10.3 ± 0.17
6,AATAATATATATTGTACACACAAAATGGGAAAAAAA [CACACA_site5100],9.1 ± 0.33
7,TTTTACACTTTTTTTTGTACACACTAAAAAGATTAA [XGTACX_site8407],8.59 ± 0.52
8,TAAATGTCTTCAATGAAGTGGAAATGCTGTTATATA [CACACA_negctrl_site1155],8.54 ± 0.31
9,TATACCTTTTTATTCACACATATATGTCATATGTCA [CACACA_site5423],9.28 ± 0.5
10,TGTGAATATATCTTTAAAAAGGATAAATAATAATTT [CACACA_negctrl_site507],8.47 ± 0.52
11,ATGTAGATAAAACGTGTGCACATGTTTTTTGTTATT,10.3 ± 0.2
12,GGAATATTTATACATACACACATATATTTATTTATA [CACACA_site6883],8.91 ± 0.38
13,ACATTCAATAAACGTCGTACACTTTCCTTTTTATGA [XGTACX_site3274],8.86 ± 0.52
14,AACACAATAAAAATTAAAAATGTTAAGTAAATATAA [GTGCAC_negctrl_site60],8.68 ± 0.52
15,TAATATCAAACCTATAGTACATAAGGTATAAAAAAG [XGTACX_site3533],8.86 ± 0.44
16,GTTTTATAAAAAGGCGCACACATATACATAAATATA [CACACA_site1864],9.37 ± 0.47
17,CAAACCCACCAACACACACACACAAAAATGATTAAA [CACACA_site2432],9.88 ± 0.3
18,TATAGATACATATACACACACACACCGACATATATA [CACACA_site9138],10.2 ± 0.14
19,AATATATATATATATATTTTTGTTAGAATATGGAAT [GTGCAC_negctrl_site434],8.65 ± 0.32
20,ATAAAATGAACAAACACACACACATATATATATATA [CACACA_site2402],10.2 ± 0.13
21,TATATATATATATATACACACACACCCACCAAAGCG [CACACA_site7904],10.02 ± 0.021
22,TATACTCATATATAAACACACAAAAAAAAAAAAAAA [CACACA_site5165],8.72 ± 0.45
23,GACATATTCCCCCCCACACACACACCCACATACATA [CACACA_site2302],11.1 ± 0.18

row,Sequence,gcPBM binding intensity (ln)
1,TGCAATTGTAAAGGCGCACACATATATATATATATA [CACACA_site4894],10.2 ± 0.13
2,TAGAAACCATAAAAATGTACTTAAAAATAGACAATT [XGTACX_site5007],8.78 ± 0.5
3,TAGATACATACACGCACACACATATATATATATATA [CACACA_site12],10.11 ± 0.035
4,TATTAATTTTTATACGCATGTGTATAGTAATATATA [TGCATGCA_site1010],8.66 ± 0.37
5,ACGTTACATACATATACACACACATATATATATATA [CACACA_site8203],9.93 ± 0.16
6,AAAAAAAAAATATACACACACACATACACATAAATA [CACACA_site3808],9.92 ± 0.21
7,TTGTATATATTAAATTGTACTTATTTTTTGTATATA [XGTACX_site3251],8.64 ± 0.54
8,ATAAAACAAAAACACACACACATACACAAAAAAAAA [CACACA_site3848],10.1 ± 0.3
9,AAAAAATATATATCACGTGGTAATATATATATATAT [XGTACX_negctrl_site252],9.16 ± 0.14
10,ATTTTTTTTTTTTTTTTGGGGGGGTATACTTTTAAA [CACACA_negctrl_site1020],10.6 ± 0.2
11,TGAACTCATAGGAAAACACACATATGTGCAATATAT [CACACA_site6231],9.12 ± 0.36
12,AGTTTGTCAATCAACACACACCTATTTATTATAGAT [CACACA_site7777],9.1 ± 0.37
13,ATTTAAATAATATGTACACACATTTAAAAAATTATA [CACACA_site2816],8.76 ± 0.44
14,TTTATTTTATCATTTGCACACGCACGCCCACATAAA [CACACA_site353],9.39 ± 0.42
15,TGGTAATACCCATACACACACACATACACATATATA [CACACA_site8877],9.76 ± 0.32
16,TTATATTATGGACACACACACAAAAAAAAAAAAAAA [CACACA_site7744],9.32 ± 0.51
17,TTAAAGCACCCATGCACACACACAAGGGAAAAGAAA [CACACA_site4289],9.49 ± 0.4
18,TAATATAATCTGAGTGCACACAAATAAATAAACATA [CACACA_site8032],9.16 ± 0.44
19,TTTTTTTTAGTATGAACACACATATAGATTATAAAA [CACACA_site7391],8.35 ± 0.41
20,CAAGCACACGGACACACACACACACGCGCACGCACA [CACACA_site6307],10.3 ± 0.28
21,TTTTCTTCATAAATGCTGCACTGGTTTAAGCATGAT,8.6 ± 0.46
22,TTTAAAAAAAAAAAAAAAAATTCTACATGTAATTTA [CACACA_negctrl_site1205],7.96 ± 0.41
